# HP1b binding inh – HP1-beta chromodomain-methylated histone interaction inhibition. hit rate 0.56% among 390,000. AID 540317. Potency, µM (doses to about 114 µM), inactives show at the highest dose activity change, negative = inhibition, hits mostly inhibitors. AlphaScreen HP1-beta / biotin-H3K9me3 peptide binding. P83916; also: nearly all actives have a fitted effect of over 70% in size
# Target sequence (P83916 whole entry, looked up): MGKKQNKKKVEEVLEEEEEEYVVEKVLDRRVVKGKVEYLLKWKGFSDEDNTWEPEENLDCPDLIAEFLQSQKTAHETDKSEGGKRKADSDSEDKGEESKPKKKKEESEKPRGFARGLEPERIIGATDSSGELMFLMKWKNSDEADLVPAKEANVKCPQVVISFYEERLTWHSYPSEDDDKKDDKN
#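 Compound inhibition of the preformed complex between 50 nM HP1-beta and 50 nM biotinylated H3K9me3 peptide was read by AlphaScreen. Buffer was PBS pH 7.4 with 0.01% Tween-20. Incubations ran 30 min at room temperature, with 10 ug/mL donor/acceptor beads.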
# JMJD2A Tudor inh – inhibitors of human JMJD2A Tudor domain; O75164; AlphaScreen JMJD2A-Tudor / H3K4me3 peptide binding; Potency, µM (doses to about 114 µM), without a hit: at the top dose activity change, negative = inhibition, hits mostly inhibitors; hit rate 4.4% among 390,000; also: % is scaled to controls: 0 for no effect and ±100 for the full control effect; nearly all actives have a fitted effect of over 50% in size
# L3MBTL1 inh – blocks human L3MBTL1 | AID 485360 | AlphaScreen L3MBTL1–H3K9me1 peptide binding | Potency, µM (doses to about 57.1 µM), without a hit: at the highest dose activity, negative = inhibition, usual class: inhibitors | Q9Y468 | hit rate 0.66% among 230,000; also: % is scaled to controls: 0 for no effect and ±100 for the full control effect; nearly all actives have a fitted effect of over 60% in size
#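 L3MBTL1 50 nM + b-AHA-H3(1-15)K9me1 75 nM, 30 min RT; compound added, 30 min RT; streptavidin donor/Ni-chelate acceptor beads 10 ug/mL each final, 30 min RT dark; AlphaScreen read.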
# G9a inh – inhibitors of human histone lysine methyltransferase G9a. Q96KQ7. G9a H3K9 monomethylation, AlphaScreen, 2 h. Potency, µM (doses to about 102 µM), for inactives: top-dose activity, negative = inhibition, most hits filed as inhibitors. hit rate 8.8% among 350,000. AID 504332; also: % is scaled to controls: 0 for no effect and ±100 for the full control effect; nearly all actives have a fitted effect of over 75% in size
# Target sequence (Q96KQ7 913-1193 limits assumed): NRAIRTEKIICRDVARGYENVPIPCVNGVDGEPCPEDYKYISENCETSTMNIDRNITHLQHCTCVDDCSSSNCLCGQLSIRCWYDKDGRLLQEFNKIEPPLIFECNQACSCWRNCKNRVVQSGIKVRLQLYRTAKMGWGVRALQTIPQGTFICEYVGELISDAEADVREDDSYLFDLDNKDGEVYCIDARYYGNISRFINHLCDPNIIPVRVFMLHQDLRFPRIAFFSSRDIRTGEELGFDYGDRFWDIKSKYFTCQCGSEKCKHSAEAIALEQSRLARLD
#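 Step 1: enzyme (final 20 nM) with compound, 15 min RT. Step 2: substrate peptide 500 nM and SAM 20 uM, 2 h RT. Step 3: anti-H3K9me1 antibody and AlphaScreen beads, 10 min, then plate read.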
# BAZ2B inh – BAZ2B (human) inhibition; Q9UIF8; AlphaScreen BAZ2B-H3K14Ac peptide displacement; Potency, µM (highest dose often 114 µM), for the others: at the highest dose activity change, negative = inhibition, hits mostly inhibitors; hit rate 4.4% among 360,000; AID 504333; also: % is scaled to controls: 0 for no effect and ±100 for the full control effect; nearly all actives have a fitted effect of over 60% in size
#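 Multi-concentration screen (max 110 uM) measuring displacement of acetylated histone H3 peptide from BAZ2B by AlphaScreen, using 50 nM protein, 50 nM peptide and 10 ug/mL streptavidin donor plus Ni-chelate acceptor beads.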
# Numbers without * were called inactive; ? = inconclusive; nt = no result shown; [ ] = remark or other dose. Only some compounds are listed: those with a hit (about 11% of all), similar ones and a draw of the others. Calls follow the shape of the dose curve; as a rule, active = well fitted inhibition curve with a large enough effect; inconclusive = small, poorly fitted or top-dose-only effect; inactive = no such curve, though single readings can be large or run the other way. Potency is read from the fitted curve at half-maximal effect.
SMILES,HP1b binding inh,JMJD2A Tudor inh,L3MBTL1 inh,G9a inh,BAZ2B inh
CC1CCC/C(=C\Nc2ccc(C(=O)O)c(O)c2)C1=O (stereo not given),22%,-24%,-8%,45µM*,-13%
O=C(Nc1ccc(N2CCCC2)cc1)C(Cl)c1ccccc1 (stereo not given),45µM*,28µM*,-7%,10µM*,50µM*
CNS(=O)(=O)c1cc(-c2nnc(Nc3cc(C)ccc3C)c3ccccc23)ccc1C,34%,-21%,nt,?,-13%
COc1ccc(CCNC(=O)CCc2cn(Cc3ccccc3Cl)c3ccccc23)c(OC)c1,24%,-33%,nt,?,?
COc1ccc(C(=O)Cn2c(C)nc([N+](=O)[O-])c2Br)cc1,27%,-10%,4%,8%,0%
CC(=O)Oc1cc(C(=O)OCC(=O)NC23CC4CC(CC(C4)C2)C3)cc(OC(C)=O)c1OC(C)=O,?,3.5µM*,nt,nt,nt
CC(=O)Nc1nonc1-c1nnc(SCc2ccccc2Cl)n1C,20%,-9%,nt,7%[59 µM],5%
O=S(=O)(c1ccc(F)cc1)N1CN(Cc2ccco2)c2nc3ccccc3nc21,-4%,?,nt,11µM*,?
NC(=O)COc1cccc2cccnc12,22%,5%,nt,45µM*,0%
C[N+]1(CCCOC(=O)C2(c3ccccc3)CCCC2)CCOCC1,19%,-13%,2%,7.9µM*,-8%
CC(=C/c1ccccc1)/C=N/n1c(-c2ccncc2)n[nH]c1=S,?,10µM*,-3%[11.4 µM],-119%,?
CN1CCc2c(sc3nc(NN)n(Cc4ccccc4)c(=O)c23)C1,-20%,?,-5%,45µM*,?
CNC(C)C#Cc1c(-c2cc(OC)c(OC)c(OC)c2)noc1C (stereo not given),6%,?,-9%,32µM*,?
COc1cc(/C=N\N=C2/SC(CC(=O)O)C(=O)N2c2ccc(O)cc2)ccc1O (stereo not given),6%,-10%,-3%,-5%,12%
COc1ccc(C2/C=C\CN([S+](=O)([O-])c3ccc4ccccc4c3)C(C)C(=O)N2Cc2ccc(F)cc2)cc1 (stereo not given),16%,-26%,nt,nt,nt
O=C(Nc1cccnc1)Nc1cc(Cl)cc(Cl)c1,33%,0%,-8%,79µM*,17%
Fc1ccc(-n2c(-c3ccco3)n[nH]c2=S)cc1,15%,6.3µM*,nt,?,-23%
CCCCCC(=O)NNC(=S)NC(=O)c1ccccc1[N+](=O)[O-],21%,-13%,-1%,-42%,-29%
COc1cc(C(=O)Nc2ccc(NC(=O)c3ccccc3)nc2)cc(OC)c1OC,22%,-6%,nt,17%,?
CC(=O)N1CCN(c2ccc(NCc3cccc4ccccc34)cc2)CC1,?,22µM*,-26%,8.9µM*,32µM*
CCOC(=O)c1ccc(NC(=O)CN2C(=O)CC(c3ccc(C)c(C)c3)=Nc3ccccc32)cc1,1%,-33%,nt,-20%[59 µM],?
O=C(OCC(=O)N1CCN(C(=O)c2ccco2)CC1)c1cc(-c2ccco2)nc2ccccc12,32µM*,40µM*,8.9µM*,nt,20µM*
COc1ccc(CC(=O)Nc2sc3c(c2C(=O)Nc2cccc(C)c2)CCCCC3)cc1,13%,-32%,nt,-47%[59 µM],-14%
O=C(OCC(=O)C12CC3CC(CC(C3)C1)C2)c1ccc(O)cc1,15%,-25%,-5%,nt,nt
CC(=O)c1ccc(OCC(=O)Nc2cccc(S(=O)(=O)N3CCCC3)c2)cc1,22%,-16%,6%,20µM*,-2%
SMILES,HP1b binding inh,JMJD2A Tudor inh,L3MBTL1 inh,G9a inh,BAZ2B inh
COc1ccc(N2CCN(CCCNC(=O)c3cnn(-c4ccc(C)cc4)c3-n3cccc3)CC2)cc1,2%,?,nt,?,?
CN1c2ccccc2C(=O)NC1c1ccc(Cl)cc1 (stereo not given),24%,-6%,5%,45µM*,-6%
S=c1[nH]nc(-c2cnccn2)n1-c1ccccc1,30%,32µM*,nt,?,?
Nc1nc2ccccc2n1/N=C/c1cccnc1,30%,-4%,nt,nt,nt
O=c1[nH]c(Cc2ccccc2)nc2scc(-c3ccccc3)c12,14%,-12%,nt,-9%,-20%
CC1(C)CC(=O)C(C=NCCN2CCN(C(=O)NC34CC5CC(CC(C5)C3)C4)CC2)=C(O)C1,41%,-16%,4%,50µM*,15%
O=C(Nc1c2c(nn1-c1ccc(Cl)cc1)CS(=O)(=O)C2)c1cccc(Cl)c1,14%,-8%,nt,-3%[59 µM],-1%
CC1(C)CC(=O)C(N=Nc2cccc([N+](=O)[O-])c2)=C(O)C1,-21%,?,-9%,50µM*,?
OCCN(Cc1ccccc1)CC1CCCCC1,14%,22µM*,nt,11µM*,?
Oc1ccc(Br)cc1/C=N/n1c(COc2ccccc2)n[nH]c1=S,?,?,nt,28µM*,-9%
CCNc1ncc2ncc(=O)n(C)c2n1,nt,nt,nt,-1%[12.7 µM],nt
Cc1c(C)c2c(c(C)c1O)CCC(C)(C(=O)O)O2 (stereo not given),19%,-2%,-11%,14µM*,5%
Cc1ccccc1OCCn1cnc2cc([N+](=O)[O-])ccc2c1=O,2%,-32%,-25%,-33%,?
O=C(Cc1cccs1)N(c1ccc(Br)cc1)C1C=CS(=O)(=O)C1 (stereo not given),-5%,20µM*,6%,3%,-16%
COc1cc(NC(=O)COCc2cc(-c3ccc(F)cc3)on2)cc(OC)c1OC,41%,-6%,nt,?,-24%[57.1 µM]
CCc1nn(C(C)C(=O)NCCc2ccccc2)c(=O)c2cc3occc3n12 (stereo not given),18%,-9%,nt,nt,-2%
CCOC(=O)C1CCCCN1Cc1ccc(OC)c(OC)c1 (stereo not given),?,20µM*,5%,32µM*,56µM*
C/C=C/Cn1c(SCc2ccc(C)cc2)nc2c1c(=O)[nH]c(=O)n2C,-13%,-20%,-1%,25µM*,-5%
Cc1nnc(C)n1/N=C/c1ccc(-c2ccccc2Cl)o1,-12%,?,nt,50µM*,-12%
O=c1c(O)c(-c2cccs2)oc2ccccc12,27%,-7%,21%,18µM*,9%
Cc1ccc(OCCSc2nc3ccccc3n2CC(=O)N2CCCCC2)c(C)c1,3%,-30%,nt,14µM*,-25%
CC(C)c1ccc(-c2nnc(N)s2)cc1,-7%,-13%,3%,45µM*,2%
O=C(c1ccc2c(=O)n(-c3ccccc3)c(=O)[nH]c2c1)N1CCN(Cc2cccs2)CC1,40%,-10%,nt,nt,nt
Cc1cccc(Nc2cc(C)c3c(O)cccc3n2)c1C,-3%,45µM*,-10%,50µM*,40µM*
CCn1c(=O)c2c(n3c(=S)[nH]nc13)-c1ccccc1CC21CCCCC1,-14%,18µM*,nt,1.6µM*,-34%

# Assay outcomes: PubChem, National Center for Advancing Translational Sciences (NCATS)
